Structures can show the parent of a compound that is named as a salt.
Experiments:
Conditions in all cases: treatment time: 24 h
HepG2-ACTB-RAB5A = assay: lowest phenotypically active concentration; higher = less potent
In short: (§1)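 Cells from fifteen gene-edited reporter lines (A549, HepG2 and WPMY1) were treated for 24 h at 0.3, 1, 3 or 9 µM and imaged live, four wells per condition. Features were normalised per well to solvent control wells. A condition deviated if ≥3 of 4 wells passed the 95th percentile of control Euclidean distances and was reproducible if its median replicate Pearson correlation beat the 95th percentile of non-replicates; phenotypic activity needed both.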

HepG2-CANX-COX4 = assay: as above
In short: as §1

HepG2-TP53BP1-CLTA = assay: as above
In short: as §1

HepG2-TUBA1B-RELA = assay: as above
In short: as §1

WPMY1-ACTB-RAB5A [1] = assay: as above
In short: as §1

WPMY1-CANX-COX4 = assay: as above
In short: as §1

WPMY1-GM130-SQSTM1 = assay: as above
In short: as §1

WPMY1-TP53BP1-CLTA = assay: as above
In short: as §1

WPMY1-TUBA1B-RELA = assay: as above
In short: as §1

WPMY1-ACTB-RAB5A [2] = assay: phenotypically active (imaging signature differs from DMSO and reproducible) at any of 0.3-9 uM (binary (1 = active, 0 = inactive)); higher = active
In short: as §1

In the case of `COc1cc(N2CCOCC2)ccc1Nc1ncc(Cl)c(Nc2ccccc2NS(C)(=O)=O)n1`, the “lowest phenotypically active concentration” value (HepG2-ACTB-RAB5A) is reported as 3 µM, the “lowest phenotypically active concentration” value (HepG2-CANX-COX4) is reported as 3 µM and the “lowest phenotypically active concentration” value (HepG2-TP53BP1-CLTA) is reported as 3 µM. The “lowest phenotypically active concentration” value (HepG2-TUBA1B-RELA) was 3 µM, the “lowest phenotypically active concentration” value (WPMY1-ACTB-RAB5A [1]) was 9 µM and the “lowest phenotypically active concentration” value (WPMY1-CANX-COX4) was 9 µM. The “lowest phenotypically active concentration” value (WPMY1-GM130-SQSTM1) was 9 µM, the “lowest phenotypically active concentration” value (WPMY1-TP53BP1-CLTA) was 9 µM and the “lowest phenotypically active concentration” value (WPMY1-TUBA1B-RELA) was 3 µM. The phenotypically active (WPMY1-ACTB-RAB5A [2]) was 1 (active).

`O=C(Nc1ccc(-c2ccnc(Nc3ccc(N4CCOCC4)cc3)n2)cc1)[C@@H]1CCCN1` was tested, and the “lowest phenotypically active concentration” value (HepG2-ACTB-RAB5A) was 3 µM, the “lowest phenotypically active concentration” value (HepG2-CANX-COX4) was 3 µM and the “lowest phenotypically active concentration” value (HepG2-TP53BP1-CLTA) was 9 µM. The “lowest phenotypically active concentration” value (HepG2-TUBA1B-RELA) was 3 µM, the “lowest phenotypically active concentration” value (WPMY1-ACTB-RAB5A [1]) was 3 µM and the “lowest phenotypically active concentration” value (WPMY1-CANX-COX4) was 3 µM. The “lowest phenotypically active concentration” value (WPMY1-GM130-SQSTM1) was 3 µM, the “lowest phenotypically active concentration” value (WPMY1-TP53BP1-CLTA) was 3 µM and the “lowest phenotypically active concentration” value (WPMY1-TUBA1B-RELA) was 3 µM. The phenotypically active (WPMY1-ACTB-RAB5A [2]) was 1 (active).

With `CC[C@@H]1C(=O)N(C)c2cnc(Nc3ccc(C(=O)NC4CCN(C)CC4)cc3OC)nc2N1C1CCCC1` the “lowest phenotypically active concentration” value (HepG2-ACTB-RAB5A) was ≤ 0.3 µM, the “lowest phenotypically active concentration” value (HepG2-CANX-COX4) was 1 µM and the “lowest phenotypically active concentration” value (HepG2-TP53BP1-CLTA) was ≤ 0.3 µM. For the same molecule, the “lowest phenotypically active concentration” value (HepG2-TUBA1B-RELA) was ≤ 0.3 µM, the “lowest phenotypically active concentration” value (WPMY1-ACTB-RAB5A [1]) was ≤ 0.3 µM and the “lowest phenotypically active concentration” value (WPMY1-CANX-COX4) was ≤ 0.3 µM. For the same molecule, the “lowest phenotypically active concentration” value (WPMY1-GM130-SQSTM1) was ≤ 0.3 µM, the “lowest phenotypically active concentration” value (WPMY1-TP53BP1-CLTA) was ≤ 0.3 µM and the “lowest phenotypically active concentration” value (WPMY1-TUBA1B-RELA) was ≤ 0.3 µM. For the same molecule, the phenotypically active (WPMY1-ACTB-RAB5A [2]) was 1 (active).

`CC(C)NCCCn1c(Sc2cc3c(cc2I)OCO3)nc2c(N)ncnc21` was tested, and the “lowest phenotypically active concentration” value (HepG2-ACTB-RAB5A) was ≤ 0.3 µM, the “lowest phenotypically active concentration” value (HepG2-CANX-COX4) was ≤ 0.3 µM and the “lowest phenotypically active concentration” value (HepG2-TP53BP1-CLTA) was ≤ 0.3 µM. For the same molecule, the “lowest phenotypically active concentration” value (HepG2-TUBA1B-RELA) was ≤ 0.3 µM, the “lowest phenotypically active concentration” value (WPMY1-ACTB-RAB5A [1]) was ≤ 0.3 µM and the “lowest phenotypically active concentration” value (WPMY1-CANX-COX4) was ≤ 0.3 µM. The “lowest phenotypically active concentration” value (WPMY1-GM130-SQSTM1) was ≤ 0.3 µM, the “lowest phenotypically active concentration” value (WPMY1-TP53BP1-CLTA) was ≤ 0.3 µM and the “lowest phenotypically active concentration” value (WPMY1-TUBA1B-RELA) was ≤ 0.3 µM. For the same molecule, the phenotypically active (WPMY1-ACTB-RAB5A [2]) was 1 (active).

`O=C(Nc1cccc(Cl)c1)Nc1ncc(CCNc2ncnc3ccsc23)s1` [SNS 314 mesylate] was tested, and the “lowest phenotypically active concentration” value (HepG2-ACTB-RAB5A) was ≤ 0.3 µM, the “lowest phenotypically active concentration” value (HepG2-CANX-COX4) was ≤ 0.3 µM and the “lowest phenotypically active concentration” value (HepG2-TP53BP1-CLTA) was ≤ 0.3 µM. The “lowest phenotypically active concentration” value (HepG2-TUBA1B-RELA) was ≤ 0.3 µM, the “lowest phenotypically active concentration” value (WPMY1-ACTB-RAB5A [1]) was ≤ 0.3 µM and the “lowest phenotypically active concentration” value (WPMY1-CANX-COX4) was ≤ 0.3 µM. For the same molecule, the “lowest phenotypically active concentration” value (WPMY1-GM130-SQSTM1) was ≤ 0.3 µM, the “lowest phenotypically active concentration” value (WPMY1-TP53BP1-CLTA) was ≤ 0.3 µM and the “lowest phenotypically active concentration” value (WPMY1-TUBA1B-RELA) was ≤ 0.3 µM. The phenotypically active (WPMY1-ACTB-RAB5A [2]) was 1 (active).

`Cc1c(C(=O)N2CCOc3ccc(-c4ccc(N)nc4)cc3C2)ccc(S(C)(=O)=O)c1F` was tested, and the “lowest phenotypically active concentration” value (HepG2-ACTB-RAB5A) was 3 µM, the “lowest phenotypically active concentration” value (HepG2-CANX-COX4) was 3 µM and the “lowest phenotypically active concentration” value (HepG2-TP53BP1-CLTA) was 9 µM. The “lowest phenotypically active concentration” value (HepG2-TUBA1B-RELA) was 3 µM, the “lowest phenotypically active concentration” value (WPMY1-ACTB-RAB5A [1]) was 3 µM and the “lowest phenotypically active concentration” value (WPMY1-CANX-COX4) was 3 µM. For the same molecule, the “lowest phenotypically active concentration” value (WPMY1-GM130-SQSTM1) was 3 µM, the “lowest phenotypically active concentration” value (WPMY1-TP53BP1-CLTA) was 3 µM and the “lowest phenotypically active concentration” value (WPMY1-TUBA1B-RELA) was 9 µM. For the same molecule, the phenotypically active (WPMY1-ACTB-RAB5A [2]) was 1 (active).

`NC1(C(=O)N[C@@H](CCO)c2ccc(Cl)cc2)CCN(c2ncnc3[nH]ccc23)CC1` was tested, and the “lowest phenotypically active concentration” value (HepG2-ACTB-RAB5A) was 3 µM, the “lowest phenotypically active concentration” value (HepG2-CANX-COX4) was 3 µM and the “lowest phenotypically active concentration” value (HepG2-TP53BP1-CLTA) was 1 µM. For the same molecule, the “lowest phenotypically active concentration” value (HepG2-TUBA1B-RELA) was 1 µM, the “lowest phenotypically active concentration” value (WPMY1-ACTB-RAB5A [1]) was 1 µM and the “lowest phenotypically active concentration” value (WPMY1-CANX-COX4) was 1 µM. For the same molecule, the “lowest phenotypically active concentration” value (WPMY1-GM130-SQSTM1) was 1 µM, the “lowest phenotypically active concentration” value (WPMY1-TP53BP1-CLTA) was 1 µM and the “lowest phenotypically active concentration” value (WPMY1-TUBA1B-RELA) was 1 µM. The phenotypically active (WPMY1-ACTB-RAB5A [2]) was 1 (active).

With `CCC1(O)CC2CN(CCc3c([nH]c4ccccc34)C(C(=O)OC)(c3cc4c(cc3OC)N(C)C3C(O)(C(=O)OC)C(OC(C)=O)C5(CC)C=CCN6CCC43C65)C2)C1` (stereo not given) [Vinblastine sulfate] the “lowest phenotypically active concentration” value (HepG2-ACTB-RAB5A) was ≤ 0.3 µM, the “lowest phenotypically active concentration” value (HepG2-CANX-COX4) was ≤ 0.3 µM and the “lowest phenotypically active concentration” value (HepG2-TP53BP1-CLTA) was 1 µM. The “lowest phenotypically active concentration” value (HepG2-TUBA1B-RELA) was ≤ 0.3 µM, the “lowest phenotypically active concentration” value (WPMY1-ACTB-RAB5A [1]) was ≤ 0.3 µM and the “lowest phenotypically active concentration” value (WPMY1-CANX-COX4) was ≤ 0.3 µM. For the same molecule, the “lowest phenotypically active concentration” value (WPMY1-GM130-SQSTM1) was ≤ 0.3 µM, the “lowest phenotypically active concentration” value (WPMY1-TP53BP1-CLTA) was ≤ 0.3 µM and the “lowest phenotypically active concentration” value (WPMY1-TUBA1B-RELA) was ≤ 0.3 µM. For the same molecule, the phenotypically active (WPMY1-ACTB-RAB5A [2]) was 1 (active).

For `CCCCc1oc2ccccc2c1C(=O)c1cc(I)c(OCCN(CC)CC)c(I)c1` [amiodarone], the “lowest phenotypically active concentration” value (HepG2-ACTB-RAB5A) was 9 µM, the “lowest phenotypically active concentration” value (HepG2-CANX-COX4) was 9 µM and the “lowest phenotypically active concentration” value (HepG2-TP53BP1-CLTA) was 9 µM. The “lowest phenotypically active concentration” value (HepG2-TUBA1B-RELA) was 3 µM, the “lowest phenotypically active concentration” value (WPMY1-ACTB-RAB5A [1]) was 9 µM and the “lowest phenotypically active concentration” value (WPMY1-CANX-COX4) was 9 µM. The “lowest phenotypically active concentration” value (WPMY1-GM130-SQSTM1) was 9 µM, the “lowest phenotypically active concentration” value (WPMY1-TP53BP1-CLTA) was 9 µM and the “lowest phenotypically active concentration” value (WPMY1-TUBA1B-RELA) was 9 µM. For the same molecule, the phenotypically active (WPMY1-ACTB-RAB5A [2]) was 1 (active).
